Assay results: publication PMC5540273 (PLoS ONE, 2017)

Legend:
Settings in all cases: concentration: 1 μM, replicates: in singlicate; n = 1
[1] = tested on: CDK4-cyclinD3
[2] = tested on: CDK4
[3] = tested on: CDK5
[4] = tested on: CDK7
[5] = tested on: CDK8
[6] = tested on: CDK9
[7] = tested on: CDKL1
[8] = tested on: CDKL2
[9] = tested on: CDKL3
[10] = tested on: CDKL5
[11] = tested on: CHEK1
[12] = tested on: CHEK2
[13] = tested on: CIT
[14] = tested on: CLK1
[15] = tested on: CLK2
[16] = tested on: CLK3
[17] = tested on: CLK4
[18] = tested on: CSF1R-autoinhibited
[19] = tested on: CSF1R
[20] = tested on: CSK
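Further: KINOMEscan kinase panel screen.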

## COc1cc2c(cc1OCCN1CCN(C)CC1)ncc1c3ccc(C#N)cc3[nH]c21
[1]
  %Inh: 0%
[2]
  %Inh: 0%
[3]
  %Inh: 9%
[4]
  %Inh: 99.7%
[5]
  %Inh: 3%
[6]
  %Inh: 14%
[7]
  %Inh: 32%
[8]
  %Inh: 6%
[9]
  %Inh: 0%
[10]
  %Inh: 0%
[11]
  %Inh: 83%
[12]
  %Inh: 45%
[13]
  %Inh: 99.2%
[14]
  %Inh: 96.7%
[15]
  %Inh: 86%
[16]
  %Inh: 25%
[17]
  %Inh: 92.6%
[18]
  %Inh: 99.3%
[19]
  %Inh: 49%
[20]
  %Inh: 0%

## CN(C(=O)c1ccc(-c2cc(-c3c[nH]nc3-c3ccccn3)ccn2)cc1)C1CCOCC1 [GW810083]
[1]
  %Inh: 0%
[2]
  %Inh: 15%
[3]
  %Inh: 0%
[4]
  %Inh: 9%
[5]
  %Inh: 45%
[6]
  %Inh: 0%
[7]
  %Inh: 21%
[8]
  %Inh: 0%
[9]
  %Inh: 47%
[10]
  %Inh: 0%
[11]
  %Inh: 0%
[12]
  %Inh: 12%
[13]
  %Inh: 5%
[14]
  %Inh: 23%
[15]
  %Inh: 0%
[16]
  %Inh: 0%
[17]
  %Inh: 0%
[18]
  %Inh: 31%
[19]
  %Inh: 20%
[20]
  %Inh: 0%

## CCc1ccnc(/C=C/c2n[nH]c3cc(Sc4ccccc4C(=O)NC)ccc23)c1
[1]
  %Inh: 0%
[2]
  %Inh: 0%
[3]
  %Inh: 1%
[4]
  %Inh: 0%
[5]
  %Inh: 0%
[6]
  %Inh: 10%
[7]
  %Inh: 3%
[8]
  %Inh: 0%
[9]
  %Inh: 2%
[10]
  %Inh: 12%
[11]
  %Inh: 0%
[12]
  %Inh: 8%
[13]
  %Inh: 0%
[14]
  %Inh: 0%
[15]
  %Inh: 0%
[16]
  %Inh: 0%
[17]
  %Inh: 0%
[18]
  %Inh: 66%
[19]
  %Inh: 99.9%
[20]
  %Inh: 12%

## O=c1cc(N2CCOCC2)nc2n(Cc3cccc(C(F)(F)F)c3)ccn12 [GSK2297543]
[1]
  %Inh: 7%
[2]
  %Inh: 12%
[3]
  %Inh: 0%
[4]
  %Inh: 0%
[5]
  %Inh: 16%
[6]
  %Inh: 0%
[7]
  %Inh: 0%
[8]
  %Inh: 20%
[9]
  %Inh: 0%
[10]
  %Inh: 0%
[11]
  %Inh: 0%
[12]
  %Inh: 0%
[13]
  %Inh: 27%
[14]
  %Inh: 17%
[15]
  %Inh: 20%
[16]
  %Inh: 0%
[17]
  %Inh: 6%
[18]
  %Inh: 0%
[19]
  %Inh: 0%
[20]
  %Inh: 0%

## O=C1NC(=O)C(N2CCc3ccccc32)=C1c1cccc(Cl)c1 [SB-408010]
[1]
  %Inh: 0%
[2]
  %Inh: 0%
[3]
  %Inh: 7%
[4]
  %Inh: 9%
[5]
  %Inh: 0%
[6]
  %Inh: 0%
[7]
  %Inh: 0%
[8]
  %Inh: 11%
[9]
  %Inh: 0%
[10]
  %Inh: 0%
[11]
  %Inh: 0%
[12]
  %Inh: 7%
[13]
  %Inh: 0%
[14]
  %Inh: 0%
[15]
  %Inh: 0%
[16]
  %Inh: 0%
[17]
  %Inh: 21%
[18]
  %Inh: 16%
[19]
  %Inh: 0%
[20]
  %Inh: 11%

## Cc1ccc(NC(=O)c2ccnc(N3CCN(C)CC3)c2)cc1-c1ccc(C(=O)NCC2CC2)cc1 [GW775604]
[1]
  %Inh: 0%
[2]
  %Inh: 2%
[3]
  %Inh: 0%
[4]
  %Inh: 0%
[5]
  %Inh: 0%
[6]
  %Inh: 0%
[7]
  %Inh: 0%
[8]
  %Inh: 0%
[9]
  %Inh: 5%
[10]
  %Inh: 0%
[11]
  %Inh: 0%
[12]
  %Inh: 15%
[13]
  %Inh: 0%
[14]
  %Inh: 0%
[15]
  %Inh: 0%
[16]
  %Inh: 0%
[17]
  %Inh: 0%
[18]
  %Inh: 0%
[19]
  %Inh: 22%
[20]
  %Inh: 0%

## COCCNC(=O)c1ccc(-c2cc(C(=O)NC3CC3)cc(F)c2C)cc1 [GW868318]
[1]
  %Inh: 0%
[2]
  %Inh: 21%
[3]
  %Inh: 11%
[4]
  %Inh: 25%
[5]
  %Inh: 0%
[6]
  %Inh: 0%
[7]
  %Inh: 19%
[8]
  %Inh: 28%
[9]
  %Inh: 27%
[10]
  %Inh: 26%
[11]
  %Inh: 9%
[12]
  %Inh: 19%
[13]
  %Inh: 1%
[14]
  %Inh: 18%
[15]
  %Inh: 24%
[16]
  %Inh: 37%
[17]
  %Inh: 10%
[18]
  %Inh: 5%
[19]
  %Inh: 19%
[20]
  %Inh: 13%

## CN1c2ccc(CNc3ccc(F)cc3)cc2-c2c(cnn2C)S1(=O)=O
[1]
  %Inh: 0%
[2]
  %Inh: 0%
[3]
  %Inh: 0%
[4]
  %Inh: 0%
[5]
  %Inh: 0%
[6]
  %Inh: 0%
[7]
  %Inh: 9%
[8]
  %Inh: 0%
[9]
  %Inh: 0%
[10]
  %Inh: 0%
[11]
  %Inh: 0%
[12]
  %Inh: 0%
[13]
  %Inh: 1%
[14]
  %Inh: 0%
[15]
  %Inh: 11%
[16]
  %Inh: 0%
[17]
  %Inh: 17%
[18]
  %Inh: 1%
[19]
  %Inh: 0%
[20]
  %Inh: 0%

## Cl.Nc1ncnc2occ(-c3ccc(NC(=O)Nc4cc(C(F)(F)F)ccc4F)cc3)c12 [SB-707548]
[1]
  %Inh: 11%
[2]
  %Inh: 2%
[3]
  %Inh: 59%
[4]
  %Inh: 97.8%
[5]
  %Inh: 100%
[6]
  %Inh: 78%
[7]
  %Inh: 7%
[8]
  %Inh: 74%
[9]
  %Inh: 95%
[10]
  %Inh: 0%
[11]
  %Inh: 6%
[12]
  %Inh: 45%
[13]
  %Inh: 82%
[14]
  %Inh: 69%
[15]
  %Inh: 11%
[16]
  %Inh: 13%
[17]
  %Inh: 69%
[18]
  %Inh: 90.7%
[19]
  %Inh: 99.9%
[20]
  %Inh: 20%

## COc1cc(Nc2nccc(N3CCC(NC(=O)c4cccc(NC(C)=O)c4)C3)n2)cc(OC)c1OC (stereo not shown) [GSK1379754]
[1]
  %Inh: 0%
[2]
  %Inh: 12%
[3]
  %Inh: 0%
[4]
  %Inh: 9%
[5]
  %Inh: 33%
[6]
  %Inh: 0%
[7]
  %Inh: 0%
[8]
  %Inh: 22%
[9]
  %Inh: 0%
[10]
  %Inh: 4%
[11]
  %Inh: 0%
[12]
  %Inh: 19%
[13]
  %Inh: 23%
[14]
  %Inh: 10%
[15]
  %Inh: 3%
[16]
  %Inh: 0%
[17]
  %Inh: 13%
[18]
  %Inh: 0%
[19]
  %Inh: 38%
[20]
  %Inh: 0%

## N#Cc1ccc(-c2cc(-c3c[nH]nc3-c3ccccn3)ccn2)cc1 [GW693028]
[1]
  %Inh: 2%
[2]
  %Inh: 11%
[3]
  %Inh: 0%
[4]
  %Inh: 0%
[5]
  %Inh: 23%
[6]
  %Inh: 0%
[7]
  %Inh: 8%
[8]
  %Inh: 13%
[9]
  %Inh: 0%
[10]
  %Inh: 0%
[11]
  %Inh: 0%
[12]
  %Inh: 0%
[13]
  %Inh: 35%
[14]
  %Inh: 22%
[15]
  %Inh: 8%
[16]
  %Inh: 0%
[17]
  %Inh: 38%
[18]
  %Inh: 0%
[19]
  %Inh: 20%
[20]
  %Inh: 0%
